Assay results from the antibiotic and cytotoxicity screens of Wong et al. (2023).
Among all 39,000 compounds or so, about 1,500 (3.8%) were called active. The sample as a whole holds a higher share of actives than the screen did.

system: HSkMC (human skeletal muscle cells); experiment: cytotoxicity call (relative viability < 0.9); details: 10 µM

| SMILES | cytotoxicity call |
| --- | --- |
| COP(=O)(OC)OC(Br)C(Cl)(Cl)Br (centres undefined) | inactive |
| Cc1cccc(CN2C[C@H]3OCCN(C)[C@H]3C2)n1 | inactive |
| COc1cc(C2c3cc4c(cc3C(O)C3COC(=O)C23)OCO4)cc(OC)c1OC (centres undefined) | inactive |
| C[C@H]1O[C@H](n2cnc3c(N)ncnc32)C[C@@H]1O | inactive |
| COc1cc2c(cc1OC)C1C(=O)c3ccc4oc(C(C)C)cc4c3OC1CO2 (centres undefined) | inactive |
| Cc1cccc(N2CCNCC2)n1 | inactive |
| NCCc1ccc(O)cc1 [listing 1 of 2 here] | inactive |
| CC[C@H]1/C=C/C=C/C[C@@H](C)[C@H](O)[C@@](C)(O)C(=O)[C@@H](C)[C@H](O)[C@@H](C)C(=O)[C@@H](C)[C@H](O)[C@@H](C)/C=C/C(=O)O[C@@H]2[C@H](C)[C@H](CC1)O[C@]1(CC[C@H](C)[C@H](C[C@@H](C)O)O1)[C@H]2C | active |
| CC(C)(C)OC(=O)N[C@H]1[C@@H]2CNC[C@@H]21 | inactive |
| C[CH2][Hg][S]c1ccccc1C(=O)[O-].[Na+] | active |
| CCCCCCCCCC(=O)O[C@@H]1[C@@H](C)[C@]2(O)[C@@H](C=C(CO)C[C@]3(O)C(=O)C(C)=C[C@@H]23)[C@@H]2C(C)(C)[C@@]12OC(=O)CCCCCCCCC | active |
| CC(C)CC(CN)CC(=O)O (centres undefined) | inactive |
| Oc1ccccc1-c1ccccc1O | inactive |
| CC(=O)O[C@H]1C[C@@H]2CC[C@@H]3[C@H](CC[C@@]4(C)[C@H]3C[C@H]([N+]3(C)CCCCC3)[C@@H]4OC(C)=O)[C@@]2(C)C[C@@H]1[N+]1(C)CCCCC1 | inactive |
| COC(=O)[C@@]1(Cc2ccccc2CN=[N+]=[N-])N=C(c2ccc(OCCCO)cc2)O[C@H]1c1ccccc1N=[N+]=[N-] | inactive |
| O=[N+]([O-])C(Br)(CO)CO [listing 1 of 2 here] | active |
| C#CC1(O)CCC2C3CCC4=CC(=O)CCC4(C)C3CCC21C (centres undefined) | inactive |
| C=CCN1C(=O)NC(=O)/C(=C/c2ccco2)C1=O | active |
| COc1ccc(C2(CN)CCCC2)cc1 | inactive |
| CN1CCN(C(=O)CN=[N+]=[N-])CC1 | inactive |
| O=[N+]([O-])C(Br)(CO)CO [listing 2 of 2 here] | active |
| CC(=O)NN1Cc2ccccc2C1=N | inactive |
| CNc1ccccc1C(=O)O | inactive |
| CCCCOC(=O)c1ccccc1C(=O)OCCCC | inactive |
| NCCc1ccc(O)cc1 [listing 2 of 2 here] | inactive |
| CCN(Cc1ccc(Cl)nc1)C(=C[N+](=O)[O-])NC | inactive |
| CCOC(=O)c1c(CN2CCN(c3ccccc3)CC2)n(Cc2ccccc2)c2cc(Br)c(O)cc12 | active |
| CC[C@@]1(O)C[C@H](O[C@H]2C[C@H](N(C)C)[C@H](O)[C@H](C)O2)c2c(cc3c(c2O)C(=O)c2c(O)ccc(O)c2C3=O)[C@H]1C(=O)OC | inactive |
| O/N=C1\CN2CCC1CC2 | inactive |
